PubChem BioAssay
A number with no mark means an inactive call. How the calls were made is not given here.

System: Aerobactin synthetase IucA (Klebsiella pneumoniae hvKP1)
Test: IucA enzyme inhibition, primary screen, biochemical, Spectrum library (AID 1346200);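 further: 100% = wells without compound and 0% = wells lacking enzyme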
Conditions: malachite green pyrophosphate, A620, at 8 µM, active compounds read low

| Structure (SMILES) | activity remaining [%] |
| --- | --- |
| Cc1cc(O)c(C=O)c2c1C(=O)Oc1c(C)c(O)c3c(c1O2)C(O)OC3=O (stereo not given) | 113 |
| NC(C(=O)O)C(O)C(=O)O (stereo not given) | 97.5 |
| NNC(=O)c1ccncc1 | 106 |
| O=c1c(O)c(-c2ccc(O)cc2)oc2ccccc12 | 104 |
| CNC[C@@H](O)c1ccc(O)c(O)c1 | 115 |
| CCC(C)C(NC)C(=O)O (stereo not given) | 116 |
| COc1ccc2c(c1)OC/C(=C\c1ccc(OC)c(O)c1)C2=O | 120 |
| CC1(C)S[C@@H]2[C@H](NC(=O)[C@H](NC(=O)N3CCNC3=O)c3ccccc3)C(=O)N2C1C(=O)O (stereo not given in full) | 95.7 |
| O=C(O)c1cc(O)c(O)c(O)c1 | 117 |
| NC(COCc1ccccc1)C(=O)O (stereo not given) | 105 |
| COc1cc(O)c2c(=O)cc(-c3ccc(OC)c(-c4c(O)cc(O)c5c(=O)cc(-c6ccc(O)cc6)oc45)c3)oc2c1 | 118 |
| Oc1ccc2c(c1)OCC1c3cc4c(cc3OC21)OCO4 (stereo not given) | 87.4 |
| CC[C@H]1OC(=O)[C@H](C)[C@@H](O[C@H]2C[C@@](C)(OC)[C@@H](O)[C@H](C)O2)[C@H](C)[C@@H](O[C@@H]2O[C@H](C)C[C@H](N(C)C)[C@H]2O)[C@](C)(O)C[C@@H](C)CN(C)[C@H](C)[C@@H](O)[C@]1(C)O | 104 |
| C=C[C@H]1CN2CC[C@H]1C[C@@H]2[C@H](O)c1ccnc2ccc(OC)cc12 | 112 |
| NCC1CCC(C(=O)O)CC1 (stereo not given) | 102 |
| C#C[C@]1(O)CCC2C3CCC4=Cc5oncc5C[C@]4(C)C3CC[C@@]21C (stereo not given in full) | 120 |
| CCCCC1=NC2(CCCC2)C(=O)N1Cc1ccc(-c2ccccc2-c2nn[nH]n2)cc1 | 121 |
| CCN1CCCC(OC(=O)C(c2ccccc2)c2ccccc2)C1 (stereo not given) | 110 |
| CC(C)C[C@@H](NC(=O)OCC1c2ccccc2-c2ccccc21)C(=O)O | 119 |
| CS(=O)(=O)c1ccc([C@@H](O)[C@@H](CO)NC(=O)C(Cl)Cl)cc1 | 124 |

| Structure (SMILES) | activity remaining [%] |
| --- | --- |
| COc1c(O)cc2c(c1O)[C@H]1O[C@H](CO)[C@@H](O)[C@H](O)[C@@H]1OC2=O | 112 |
| CC1(C)CC2C1CCC1(C)OC1CCC2(C)O (stereo not given) | 120 |
| O=C(O)c1c2ccccc2cc2ccccc12 | 116 |
| CC1CCC2(OC1)OC1CC3C4CC[C@H]5C[C@@H](O)CC[C@]5(C)C4CC(=O)[C@]3(C)C1C2C (stereo not given in full) | 94.1 |
| O=C(O)c1ccccc1C(=O)Nc1ccc(S(=O)(=O)Nc2nccs2)cc1 | 98.2 |
| CC(=O)O[C@@H]1CC[C@@]2(C)C(CC[C@]3(C)C2CC=C2C4CC(C)(C)CC[C@]4(C(=O)O)CC[C@]23C)C1(C)C (stereo not given in full) | 96.2 |
| OCc1ccccc1O | 115 |
| O=C1c2cccc(O)c2C(=O)c2c(O)cccc21 | 93.6 |
| CN1CCC[C@H]1c1cccnc1 | 117 |
| CC(=O)OC1CCC2(C)C3CC(=O)C4(C)C(CC5OC6(CCC(C)CO6)[C@@H](C)C54)C3CC[C@H]2C1 (stereo not given in full) | 102 |
| COc1c2c(cc3c1OCO3)C13C=C[C@H](OC)CC1N(C2)CC3O (stereo not given in full) | 107 |
| CC(=O)O[C@@H]1C=C[C@@]2(C)C(C[C@@H](OC(C)=O)[C@@]3(C)C4=CC(=O)O[C@@H](c5ccoc5)[C@]4(C)CCC23)C1(C)C (stereo not given in full) | 82.6 |
| COc1c2ccoc2cc2oc(C)cc(=O)c12 | 108 |
| CNCc1ccccc1 | 108 |
| CC(=O)OCC(=O)[C@@]1(O)[C@H](C)CC2C3CCC4=CC(=O)C=C[C@]4(C)[C@@]3(F)[C@@H](O)C[C@@]21C (stereo not given in full) | 119 |
| CCC(C(N)=O)c1ccccc1 (stereo not given) | 119 |
| CN1C(C(=O)Nc2ccccn2)=C(O)c2sccc2S1(=O)=O | 82.2 |
| Nc1c(Br)cc(Br)cc1CNC1CCC(O)CC1 (stereo not given) | 93.2 |
| CN(C)c1ccc(C(=C2C=CC(=[N+](C)C)C=C2)c2ccc(N(C)C)cc2)cc1 | 118 |
| CO[C@@H]1[C@@H](O[C@@H]2O[C@H](C)[C@@H](O[C@H]3C[C@@](C)(O)[C@H](O)[C@H](C)O3)[C@H](N(C)C)[C@H]2O)[C@@H](CC=O)C[C@@H](C)[C@@H](O[C@H]2CC[C@H](N(C)C)[C@@H](C)O2)/C=C/C=C/C[C@H](C)OC(=O)C[C@H]1O | 96.2 |
